Screening data as filed in PubChem.
Sampled rows, rich in hits. Any-hit rate of the full collection: about 28%.
CYP2C9 inh – blockers of cytochrome P450 2C9 activity – biochemical, luminescence, ADME assay, primary screen; P11712; CYP2C9 Supersomes, luciferin-H conversion; inhibition, % at 5 µM; actives 20% (n = 96,000);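 active = blocking of liver enzyme CYP2C9 beyond about 50% at 5 µM, limit read from the data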
Target sequence (P11712 whole entry, looked up): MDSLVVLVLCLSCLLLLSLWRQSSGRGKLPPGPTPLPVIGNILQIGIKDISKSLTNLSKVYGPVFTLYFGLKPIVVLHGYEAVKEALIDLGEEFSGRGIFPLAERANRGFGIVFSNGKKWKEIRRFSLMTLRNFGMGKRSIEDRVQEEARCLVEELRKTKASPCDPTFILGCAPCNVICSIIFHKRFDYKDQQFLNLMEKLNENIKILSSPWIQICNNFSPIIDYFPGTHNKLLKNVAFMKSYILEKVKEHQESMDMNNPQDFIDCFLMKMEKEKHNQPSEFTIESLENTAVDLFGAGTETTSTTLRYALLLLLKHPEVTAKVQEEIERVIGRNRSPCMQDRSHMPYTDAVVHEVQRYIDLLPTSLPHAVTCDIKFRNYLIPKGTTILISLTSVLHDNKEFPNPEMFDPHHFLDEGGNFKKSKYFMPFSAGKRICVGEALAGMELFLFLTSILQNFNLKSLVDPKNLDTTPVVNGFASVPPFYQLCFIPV
CD11b adhes inh – inhibitors of CD11b/CD18 adhesion to fibrinogen, primary screen, K562 cells, luminescence. Integrin beta-2 (Homo sapiens) + Integrin alpha-M (Homo sapiens), P05107+P11215. ATPlite luminescence; Mn2+ added to activate the integrin. inhibition, % at 10 µM. actives 0.54% (n = 93,000). AID 1497, 2009;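 active = primary inhibition of 50% or more at 10 µM, then 40% or more on retest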
CYP2C19 inh – blockers of cytochrome P450 2C19 activity – biochemical, luminescence, ADME assay, primary screen | P33261 | CYP2C19 Supersomes, luciferin-H EGE luminescence, 30 min | inhibition, % at 5 µM | actives 21% (n = 96,000);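 active = CYP2C19 inhibition above a set limit at 5 µM in the primary screen, cut at about 50% in these data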
CD11b adhes enh – enhancers of CD11b/CD18 adhesion to fibrinogen, primary screen, K562 cells, luminescence. Integrin beta-2 (Homo sapiens) + Integrin alpha-M (Homo sapiens), P05107+P11215. ATPlite luminescence. activation, % at 10 µM. actives 0.07% (n = 93,000);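 active = 10 µM primary screen giving 50% or more activity, confirmed by 40% or more on retest at that dose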
CYP2C9 act – human CYP2C9 activators, primary screen, biochemical, luminescence; AID 1024, 2008; Cytochrome P450 2C9 (Homo sapiens), P11712; recombinant CYP2C9, luciferin-H conversion; active compounds read high; factor 1 = untreated enzyme, 0 = blocked; actives 1.4% (n = 96,000); activation factor at 5 µM;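 active = activation factor of 2 or more for CYP2C9 at a 5 µM dose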
CYP2C19 activ – human CYP2C19 activators, primary screen, biochemical, luminescence; 96,000 tested, under 10 active; Cytochrome P450 2C19 (Homo sapiens), P33261; activation factor at 5 µM; recombinant CYP2C19, luciferin-H EGE luminescence; active compounds read high; 0 = fully inhibited enzyme, 1 = untreated enzyme;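 active = activation factor of at least 2 at 5 µM in the primary screen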
Hits are given with their value; . = inactive; / = not tested or not shown.

SMILES | CYP2C9 inh | CD11b adhes inh | CYP2C19 inh | CD11b adhes enh | CYP2C9 act | CYP2C19 activ
Cn1c(Br)nc2c1c(=O)n(CC(O)COc1ccccc1)c(=O)n2C (stereo not drawn) | . | . | 86.2 | . | . | .
CCOC(=O)CC1=C(C(=O)OCC)C(c2ccc(OC)c(OC)c2)C(C#N)=C(N)O1 (stereo not drawn) | 87 | . | 74 | . | . | .
COc1cc(C(=O)N[C@H](C(=O)NC2CCCCCC2)C(C)C)cc(OC)c1OC | . | . | . | . | . | .
CN(C)Cc1cc(CCNC(=O)c2ccc(Cl)cc2)ccc1O | . | . | . | . | . | .
C=CCn1c(SC(CCO)C(=O)NCc2ccco2)nc2sc3c(c2c1=O)CCC3 (stereo not drawn) | 56 | . | . | . | . | .
COc1nc(-c2ccccc2)ccc1-c1noc(-c2ccccc2F)n1 | . | . | . | . | . | .
O=C(CCS(=O)(=O)c1ccc(Cl)cc1)OCC(=O)N1CCCCC1 | . | . | . | . | . | .
COc1cc(-c2nc(-c3ccccc3)c(-c3cccs3)[nH]2)cc(OC)c1O | 82 | . | 61 | . | . | .
Cc1ccc(N2C(=O)CSC2c2ccccn2)cc1Cl (stereo not drawn) | . | / | . | / | . | .
COc1ccc(C(=O)N[C@H](C(=O)OCC(=O)NC(=O)c2cccn2C)C(C)C)cc1 | / | . | / | . | / | /
Cc1ccc(C)c(-n2nnnc2SCC(=O)Nc2c(C)n(C)n(-c3ccccc3)c2=O)c1 | . | . | . | . | . | .
Cc1nn(C)cc1/C=N/NC(=S)Nc1ccccc1 | . | . | . | . | . | .
COc1ccccc1NC(=O)CSc1nnc(Cc2ccccc2)o1 | . | . | . | . | . | .
Cc1cccc(-n2ncc3c(NCCCn4ccnc4)ncnc32)c1 | 91 | . | 90 | . | . | .
N#Cc1cnc2sc3ccccc3n2c1=N | 89 | . | . | . | . | .
OCCOCCOCCn1c2ccccc2c2ccccc21 | . | . | 81.7 | . | . | .
Fc1ccc(NCc2nnc(SCc3nnc(-c4ccccc4)o3)n2CC2CCCO2)cc1 (stereo not drawn) | . | . | . | . | . | .
COc1ccc(C(=O)c2ccc(CC#N)s2)cc1 | . | . | 56 | . | . | .
COc1cccc(-c2cc(C(=O)Nc3cccc(O)c3)no2)c1 | . | . | . | . | 2.3 | .
CCOc1ccc(CN2C(=O)c3ccccc3C2C(=O)NCc2cccnc2)cc1 (stereo not drawn) | . | . | . | . | . | .
CCOC(=O)c1[nH]c(C)c(C(=O)OCC)c1C | 75.2 | . | 84.1 | . | . | .
O=C1NC(c2ccc3c(c2)OCO3)Nc2ccccc21 (stereo not drawn) | . | . | 62.4 | . | . | .
N#CC1=C2SCC(O)(c3ccccc3)N2C(=O)CC1c1ccccc1 (stereo not drawn) | 99 | . | 98 | . | . | .
Cc1ccc(N2C(=O)CC(Sc3ncn[nH]3)C2=O)cc1C (stereo not drawn) | . | . | . | . | . | .
CCn1c(=O)cc(SCC(=O)N2CCC(C)CC2)c2ccccc21 | . | . | . | . | 2.7 | .
SMILES | CYP2C9 inh | CD11b adhes inh | CYP2C19 inh | CD11b adhes enh | CYP2C9 act | CYP2C19 activ
CCOC(=O)c1cccc(NC(=O)CCn2cccc2)c1 | . | . | . | . | . | .
CCCc1[nH]nc2c1C(c1ccccc1OC)C(C#N)=C(N)O2 (stereo not drawn) | . | . | . | . | . | .
C(=C1/CCCC2=C1Nc1ncnn1C2c1ccccc1)/c1ccccc1 (stereo not drawn) | . | . | . | . | . | .
CCOC(=O)c1cccc(NC(=O)CN(C)S(=O)(=O)c2cnc[nH]2)c1 | 94 | . | 54 | . | . | .
Cc1oc2ccc(O)c(CN3CCOCC3)c2c1C(=O)c1ccc(Cl)cc1 | 52 | . | 59 | . | . | .
CC(C)N(C(=O)COC(=O)c1cc(Cl)cc(Cl)c1N)C(C)C | 66 | . | 83 | . | . | .
CCC1CC2CC(NC(C)=O)C1C2 (stereo not drawn) | . | / | . | / | . | .
Cc1ccc(C(C(=O)NC2CCCCC2)N(C(=O)c2csnn2)C2CCCC2)o1 (stereo not drawn) | . | . | . | . | . | .
